# Key:
# Test in all cases: PBM binding z-score (relative to random genomic background probes); higher = stronger binding; sequences stand for … in GC…GCGATTGACAGCGTAGAATGAAGG
# [1] = test system: LXRa:RXRa (NR concentration 270 nM, RXRa partner concentration 90 nM)
# In short: (§1)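 For binding z-scores, the reference was random background probes on custom Agilent 4×180K protein-binding microarrays. These arrays were incubated 1 h with ligand-free nuclear receptor dimers in PBS pH 7.4, 2% milk, 0.02% Triton X-100, 1 mM DTT, 0.2 mg/mL BSA and 0.4 mg/ml salmon testes DNA. Fluorescence was scanned after antibody detection of each partner (one per run) and regression-normalized.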
# [2] = test system: LXRa homodimer (NR concentration 270 nM)
# In short: as §1
# [3] = test system: LXRb homodimer (NR concentration 270 nM)
# In short: as §1
# [4] = test system: PPARa:RXRa (NR concentration 270 nM, RXRa partner concentration 90 nM)
# In short: as §1
# [5] = test system: PPARg:RXRa (NR concentration 180 nM, RXRa partner concentration 90 nM)
# In short: as §1
# [6] = test system: PPARg:RXRa 270nM:90nM, anti-RXR (NR concentration 270 nM, RXRa partner concentration 90 nM)
# In short: as §1
# [7] = test system: PPARg:RXRa 30nM:10nM, anti-RXR (NR concentration 30 nM, RXRa partner concentration 10 nM)
# In short: as §1
# [8] = test system: PPARg:RXRa 90nM:30nM, anti-RXR (NR concentration 90 nM, RXRa partner concentration 30 nM)
# In short: as §1
# [9] = test system: PPARg:RXRa DBDmut IVT, anti-RXR (DBD mutation: RXRa K156A/R161A, NR concentration 270 nM, RXRa partner concentration 90 nM)
# In short: as §1
Sequence,PBM binding z-score [1],PBM binding z-score [2],PBM binding z-score [3],PBM binding z-score [4],PBM binding z-score [5],PBM binding z-score [6],PBM binding z-score [7],PBM binding z-score [8],PBM binding z-score [9]
AATACAGGGTCATCGTACGCCAGAGTACGCACAG,6.21,2.87,1.54,5.99,7.02,6.25,2.92,5.21,2.92
TGAATGAGGTTAAATATCAGGGAACGTGGCGTCG,2.5,-0.0698,0.686,,2.51,3.17,1.45,2.46,2.43
CGAACGAGGTCATCCAGGACAGTGAATACATTGA,6.03,1.53,1.78,6.37,7.79,7.07,3.9,6.1,5.37
CGAACAAGGTCACCAGGACAGTGAAGAGGTTGGA,5.26,0.443,0.736,6.12,7.8,7.38,3.87,6.13,5.38
CAAAATAGGTCACGAAAGGTCAAAGTCGAATGAC,8.64,8.09,3.59,6.79,10.4,8.59,7.39,8.59,7.95
GATACAGGGTCAAGGTCAGAGTACGCGTATTGAT,5,1.48,0.776,5.88,7.68,6.67,4.07,5.8,2.93
GCTGCGAGGTCAACTGATGGTCAGCTAAAGCTCG,5.87,1.54,1.67,6.02,6.28,6.33,2.91,5.05,3.65
ATCGAAAGGTCGACGAGGTGAGTAAACACCGTTT,3.58,0.0172,0.228,4.51,2.6,3.59,1.02,2.3,0.114
TTACCAAGGTCAAGGTCGTTGATCCCTCTGTAGA,5.51,3.05,1.11,5.9,6.32,6.38,3.44,5.46,3.67
CGTCCAAGGTCACGGTCAGTGAAAGAGACTCGAA,6.12,0.892,0.155,6.27,7.75,7.26,4.16,6.37,4.83
TAGCCTAAGTCATGCGGGCCAGTATAGTGTCGGC,-0.396,-0.595,-1.13,-0.167,-0.117,-0.602,-0.673,-0.77,-0.333
TCTATTAGTTGATTAGGGCAACCGAAACAGCGGA,0.552,0.193,0.613,1.05,0.303,2.14,3.65,2.63,2.02
CCTAGTGGGCCAAGGTCATTGATCAGTCAAAGCA,2.91,0.693,-0.381,3.87,4.1,4.29,1.64,3.71,3.98
CGTCCGAGGTCATAGGAGGTCAGTGAAGACAGAT,7.86,5.54,1.19,6.37,6.96,6.5,2.81,5.53,3.62
CAGCATAGGTCAGGGCCAGTATAGGAGGAACGTT,2.57,-0.16,-0.316,3.86,2.08,1.98,0.464,0.958,0.577
ATATGTAGGTTAGCTGGGGTCATTCACACTAGGC,5.86,3.53,1.66,5.22,5.47,5.14,2.95,4.69,6.87
CGAACTACGTCATCCAGGACAGTGAATACATTGA,-0.0453,0.121,-0.033,-0.0578,0.703,-0.106,0.193,-0.145,0.257
TGTCAAAGTTCAAAGGTGACGTAAGTATCCACAC,6.41,4.7,1.8,6.09,9.47,7.89,6.06,7.61,0.732
TAGCCTAGGTCATGCGGCCCAGTATAGTGTCGGC,3.19,0.125,-0.105,3.52,2.04,2.49,0.144,1.04,1.17
CCAACTGGGCCAAAAAGGTCATTGATGCCGATAA,4.4,3.17,0.337,4.57,3.08,4.09,1.65,3.3,4.24
TTACCAAGGTGAAAGGTCGTTGCTGCACGCCTTG,3.07,0.401,-0.185,5.33,8.98,7.85,8.63,8.9,2.97
CCTAGTTGTTCAGGAGGTCACACACCGGATATGA,4.36,3.87,1.61,4.17,2.04,2.98,1.11,1.87,0.958
CGAACTAGGTCGTCCAGGACAGTGAATACATTGA,0.121,-0.214,-0.486,2.09,2.47,1.89,0.4,1.39,5.71
CGAACTAGGTCGCCAGGACAGTGAAGAGGTTGGA,0.158,-0.593,-0.928,2.09,2.71,2.49,0.111,1.62,5.94
CAAACTAGGTCACGAGAGGTCAAAGTCGAATGAC,8.28,8.5,2.4,,10.7,8.59,6.83,8.87,8.71
CCTTACGGGTCCCTCCAGGTTATAGCATCGGAGT,-0.148,-0.112,-0.475,,-0.172,-0.6,-0.679,-0.697,-1.14
CGAACAAGGTCATTGACAGGACAGTGAATAGTAA,5.4,1.2,1.12,,5.6,5.66,2.36,4.75,4.08
AGAATGAGGTCACCAAAGATCAGGGAAACGCTTG,6.5,1.08,0.991,,8.68,8.01,5.4,7.63,7.14

Sequence,PBM binding z-score [1],PBM binding z-score [2],PBM binding z-score [3],PBM binding z-score [4],PBM binding z-score [5],PBM binding z-score [6],PBM binding z-score [7],PBM binding z-score [8],PBM binding z-score [9]
CCTGCTAGGTCATGGTCAGCGAATCTACAGTATG,2.19,-0.0156,-0.255,,2.7,2.69,0.687,1.77,4.64
CGAACGAGGTCACCAGGACAGTGAAGAGGTTGGA,5.61,0.912,0.295,,8.9,7.66,5.23,6.73,5.64
CGTCAAAGATCAAGGTAACGTAACAGAAAGCAGC,-0.053,-0.313,-0.677,,0.887,1.09,0.0515,0.332,0.519
TCTGCTAGGTCAACGATGGTCAGTTAATCTGCTA,2.65,-0.279,0.325,,2.14,2.8,1.79,2.47,4.02
GCTGCTAGGTCAACTGATGGTCACCTAAAGCTCG,3.3,0.787,0.117,,3.2,3.59,0.832,2.56,5.16
TGTATGAGGTTAAAGATCAGGGAACGTGGCGTCG,3.09,0.262,1.41,,4.1,5.21,3,4.93,0.702
GCTAGTTGGTCAGTAAAATGTCACACACCGGTCG,0.173,-0.0317,-0.257,,0.556,-0.103,-0.158,0.223,0.762
TAGCCTAGGTCATGCGGGACAGTATAGTGTCGGC,2.99,0.386,-0.0861,,2.48,2.57,0.321,1.17,1.71
TATACAGGGTCAAAGGCCAAAGTACGAATGTCGA,6.59,3.06,2.44,,9.55,7.98,7.57,8.54,2.77
CGTCCGAGGTCAAGGTCAGTGAAAGAGACTCGAA,6.22,1.31,1.54,,7.82,7.45,3.9,6.47,4.18
AGTCAAAGTTCAGGACGAGGTAACGTTAAGCACG,3.74,1.1,0.0351,,4.29,4.64,2.03,3.86,-0.183
CCGACTGGGGCAAGGTCACCATAACGCACAGCCA,2.82,0.471,-0.792,,4.78,4.63,2.12,3.78,3.03
AGAATGAGGTCATACGTAGATCAGGGAAGAAAGT,6,1.75,1.92,,7.83,7.25,4.88,6.67,6.81
CCTTAAGGGTCACGAGGTTATAGCACGACGAGCG,5.92,0.987,0.697,,8.45,7.7,4.56,6.73,4.16
CGAACGAGGTCATGAGTTGATAGCAAATGCCGAT,5.51,0.616,0.023,,7.55,6.94,4.16,5.98,5.48
CGCACTAGGTCATCCAGGACAGTGAATACATTGA,2.83,0.736,0.107,,7.36,6.27,3.65,5.62,7.71
GGAACGAGGTCATTCGAGTTGATAGCATGGCGAT,6.43,1.91,1.68,,6.59,6.55,3.27,5.58,5.42
ATCGAAAGGTCCACGAGGTGAGTATACACCGTTT,0.186,-0.0739,-0.26,,0.818,0.448,0.0544,0.533,0.0323
TGTCAACGTTCAAAGGTAACGTAAGTATCCACAC,0.794,-0.182,0.0417,,2.58,2.69,1.18,2.07,-0.155
CGTCCAAGGTCATAGAGGTCAGTGAATGCCGAGT,6.21,5.25,1.36,,5.9,6.21,2.57,4.71,4.3
TAGCCTAGTTCATTCAGGGGCCAGTATAGAAAGC,0.593,0.155,0.584,,0.203,0.273,-0.157,0.0192,1.65
TTACCAAGGTGAACGGTCGTTGATGCACGCCTTG,0.744,-0.159,-0.974,,1.77,2.8,1.17,2.35,2.31
ATATGTAGGTTAAGCGTCATTCAGGTTGGTTCGC,1.08,0.422,0.251,,6.75,6.77,5,6.63,7.13
ATCGAAAGGTCGACGCGGTGAGTATACACCGTTT,3.4,-0.127,0.391,,2.07,2.54,0.887,1.8,-0.0451
AGAATGGGGTTATACGTAGATCAGGGAAGAAAGT,2.95,0.583,2.07,,3.69,4,1.39,3.03,4.84
AGTCAAAGTGCATCTAGGTAACGTAAGATATGCT,0.188,-0.289,-0.415,,2,2.08,0.727,1.47,0.592
CCTACTCGGCCAAAAAGGTCATTGATGCCGATAA,4.55,4.59,0.927,,1.91,3.11,0.833,2.27,1.1

# — the supplement of paper PMC6555819
